Vif inh = HIV Vif self-association inhibitors, primary screen, imaging, HEK293T, single point; 340,000 tested, 0.35% active; inhibition, % at 7.49 µM; HEK293T cells, Vif self-association by quenched fluorescence, 24 h; in the data active means inhibition above about 50%, passing the limit was not always enough; inconclusive means no clear call, values can overlap the other calls; inactive means below about 31%
Neddyl block = inhibitors of cullin neddylation, primary screen, biochemical, TR-FRET, uHTS, NAE and Ubc12; NEDD8-conjugating enzyme Ubc12 (Homo sapiens) + NEDD8-activating enzyme E1 regulatory …; inhibition, % at 25 µM; 360,000 tested, 0.58% active; in the data active means inhibition above about 36%
Target sequence (P61081 whole entry, looked up): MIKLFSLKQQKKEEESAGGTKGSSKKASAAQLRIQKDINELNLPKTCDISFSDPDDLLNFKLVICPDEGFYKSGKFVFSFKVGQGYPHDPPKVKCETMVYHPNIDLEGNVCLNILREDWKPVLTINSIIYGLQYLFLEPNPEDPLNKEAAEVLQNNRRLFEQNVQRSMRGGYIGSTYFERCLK
Target sequence (Q13564 whole entry, looked up): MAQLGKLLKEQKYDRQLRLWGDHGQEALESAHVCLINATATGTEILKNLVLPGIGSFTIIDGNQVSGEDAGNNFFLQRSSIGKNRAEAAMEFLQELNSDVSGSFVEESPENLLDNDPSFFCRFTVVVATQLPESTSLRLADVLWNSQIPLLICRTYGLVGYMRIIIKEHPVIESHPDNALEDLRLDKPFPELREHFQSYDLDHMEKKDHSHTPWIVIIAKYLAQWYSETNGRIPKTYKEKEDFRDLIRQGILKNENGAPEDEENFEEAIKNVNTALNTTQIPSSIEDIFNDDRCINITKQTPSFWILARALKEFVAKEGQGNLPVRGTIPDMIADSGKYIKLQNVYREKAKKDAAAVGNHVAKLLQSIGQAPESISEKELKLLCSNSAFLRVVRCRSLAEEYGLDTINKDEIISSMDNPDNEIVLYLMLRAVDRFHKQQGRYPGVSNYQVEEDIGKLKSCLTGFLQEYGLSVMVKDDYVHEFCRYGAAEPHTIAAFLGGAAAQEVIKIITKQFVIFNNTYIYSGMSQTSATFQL
INS-1E GSIS act = GLuc luminescence reporter in INS-1E cells, primary screen for activators of glucose-dependent secretion of insulin | 370,000 tested, 0.61% active | INS-1E GLuc reporter insulin secretion, 2-3 h | activation, % at 16.6 µM | AID 743287, 2014;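 active means lowest replicate activation of at least 40%, so every replicate reaches that level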;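 further: 0% = median of neutral control wells and 100% = median of IBMX positive control wells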
Bfl-1 A1 inh = caspase 3/7 activation in MEF A1-2A-BIM cells, primary screen, A1 inhibitor project, cell-based, luminescence, HTS | Caspase-Glo 3/7 luminescence, 3 h; percent of clofoctol response, vehicle zero | 330,000 tested, 0.066% active | caspase activation, % (concentration not given with the values);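 active means over half of replicate activation scores above 10%, or exactly half above 10 with the replicate mean above 10; inconclusive means replicate mean below 10 yet half the replicates above 10; inactive means over half of replicates below 10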
dFosB act-1 = activators of delta FosB homodimer, primary screen, biochemical, fluorescence polarization, TAMRA-CDK5 oligo, single point; activation, % at 25 µM; purified delta FosB; percent of positive-control signal above neutral wells; AID 493131, 2011; Protein FosB (Mus musculus), P13346; 340,000 tested, 0.99% active;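 active means mean activation above about 17%, with every replicate also reaching it, limit read from the data, passing the limit was not always enough; inconclusive means only one of the two conditions met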
dFosB act-2 = activators of mouse delta FosB DNA binding, confirmation, biochemical, fluorescence polarization, TAMRA-CDK5 oligo, cherry-picked samples; 2,400 tested, under 10 active; activation, % at 24.9 µM; purified delta FosB; normalised: neutral wells 0, positive control 100; shares compounds with dFosB act-1;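 active means highest replicate activation at or above 34% and every replicate reaching that threshold; inconclusive means meets only one of the two criteria; inactive means meets neither criterion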;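 further: higher polarization means more probe DNA bound by delta FosB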
The depositor's hits bear a star. Compounds with a hit are over-represented: about 1.9% of the library has one in this group of screens.

For CCN1CCN(C(=O)COc2cc(=O)n(CC)c3ccccc23)CC1 the results were Vif inh 31, Neddyl block -1, Bfl-1 A1 inh 0 and dFosB act-1 -3.
Screening Cc1cc(NC(=O)COC(=O)c2c(C)nn(Cc3ccccc3)c2C)no1 returned Vif inh -5, Neddyl block -8, Bfl-1 A1 inh 0 and dFosB act-1 -2.
`c1ccc2c(c1)Sc1ccccc1N2CC1CN2CCC1CC2` (stereo not given) gave Vif inh 53*, Neddyl block -21, Bfl-1 A1 inh 1 and dFosB act-1 -1.
Screening CCCN1[C@@H]2c3ccc(-c4ccc(F)cc4)c(=O)n3C[C@H]1[C@H](CO)[C@H]2C(=O)OC returned INS-1E GSIS act 5.
`C/C(=N\N1CCCCCC1)c1c(O)n(-c2ccc(C)cc2)c(=O)[nH]c1=O` gave Vif inh 68*, Neddyl block -2, INS-1E GSIS act 3, Bfl-1 A1 inh 0 and dFosB act-1 -3.
Screening COc1ccc(Oc2cc(NC(=O)c3nn(C)cc3[N+](=O)[O-])cc([N+](=O)[O-])c2)cc1 returned Vif inh 19, Neddyl block -32, INS-1E GSIS act 4, Bfl-1 A1 inh 13* and dFosB act-1 6.
O=C(Cc1ccccn1)N1CC2(C1)[C@H](c1ccccc1)[C@@H](CO)N2Cc1ccccn1 was read as INS-1E GSIS act 16.
For O=C(Cc1cccnc1)N1CCCCN2[C@H](CO)[C@@H](c3ccc(/C=C/c4ccccc4)cc3)[C@@H]2C1 the results were INS-1E GSIS act -11.
Screening Cc1cc(NC(=O)COC(=O)c2c(C)nn(Cc3ccccc3Cl)c2Cl)no1 returned Neddyl block -2, INS-1E GSIS act 55, Bfl-1 A1 inh 0, dFosB act-1 46* and dFosB act-2 -13.
For CC1(O)CCC2C3CCC4=CC(=O)CCC4(C)C34OC4CC21C (stereo not given) the results were Vif inh -4, Neddyl block 0, INS-1E GSIS act 1 and dFosB act-1 -3.
For CCOC(=O)c1c(/N=C/c2c(O)n(-c3ccccc3F)c(=S)[nH]c2=O)sc2c1CCCC2 the results were Neddyl block 4, Bfl-1 A1 inh 0 and dFosB act-1 23*.
For C=CCN1[C@@H]2CN(C(=O)NC(C)C)C[C@H]1C2c1ccccc1 (stereo not given in full) the results were INS-1E GSIS act 11.
Screening CNc1cc(Cl)c2nonc2c1[N+](=O)[O-] returned Vif inh -5, Neddyl block -11, INS-1E GSIS act 51* and dFosB act-1 -1.
C/C(=N\N1CCCCCC1)c1c(O)n(-c2ccc(Cl)cc2)c(=O)[nH]c1=O was read as Vif inh 8, Neddyl block 6, Bfl-1 A1 inh 1 and dFosB act-1 10.
COc1ccc(C#Cc2ccc([C@H]3[C@H]4CN(C(=O)Cc5ccccc5)CCCCN4[C@H]3CO)cc2)cc1 was read as INS-1E GSIS act 9.
For CN1C2CN(CC(F)(F)F)CC1C2c1ccc(Br)cc1 (stereo not given) the results were INS-1E GSIS act 7.
Screening CCCCCn1c(=O)c(C(=O)Nc2ccccc2S(N)(=O)=O)c(O)c2ccccc21 returned Vif inh -13, Neddyl block 4, INS-1E GSIS act -1, Bfl-1 A1 inh 0, dFosB act-1 63* and dFosB act-2 inconclusive.
For COc1cc2c(cc1/C=C/[N+](=O)[O-])OCO2 the results were Vif inh 13, Neddyl block 6, INS-1E GSIS act -14 and dFosB act-1 5.
`CCN1/C(=C/C=C/C2=[N+](CC)c3ccccc3C2(C)C)C(C)(C)c2ccccc21` gave Vif inh -27, Neddyl block -37 and INS-1E GSIS act -56.
Screening COC(=O)[C@H]1[C@H](CO)[C@H]2Cn3c(ccc(C4=CCCC4)c3=O)[C@@H]1N2C(=O)C1CCCCC1 returned INS-1E GSIS act 3.
For COC(=O)[C@H]1[C@H](CO)[C@H]2Cn3c(ccc(C4=CCCCC4)c3=O)[C@@H]1N2CC1CC1 the results were INS-1E GSIS act -9.
`NC(N)=N/N=C/c1ccc(N(c2ccccc2)c2ccccc2)cc1` gave Vif inh 3, Neddyl block 38, INS-1E GSIS act 321*, Bfl-1 A1 inh 0 and dFosB act-1 -113.
`CC(C)NC(=O)N1C[C@@H]2C(c3ccc(Br)cc3)[C@H](C1)N2CC1CC1` (stereo not given in full) gave INS-1E GSIS act -8.
For O=c1[nH]c2ccccc2n1C1CCN(CCCC(c2ccc(F)cc2)c2ccc(F)cc2)CC1 the results were Vif inh 24, Neddyl block -15, Bfl-1 A1 inh 1 and dFosB act-1 28*.
`COC(=O)[C@H]1N[C@H]2c3ccc(C4=CCCC4)c(=O)n3C[C@H]2[C@@H]1CO` gave INS-1E GSIS act 4.
For CN1/C(=C\C=Nc2ccccc2)C(C)(C)c2ccccc21 the results were Vif inh 0, Neddyl block -6, Bfl-1 A1 inh 0, dFosB act-1 26* and dFosB act-2 6.
`CCS(=O)(=O)Nc1cccc(C(=C2CCCCC2)c2cnc[nH]2)c1` gave Vif inh 69*, Neddyl block -6, Bfl-1 A1 inh -1 and dFosB act-1 -5.
Screening COC1/C=C/C=C(\C)Cc2cc(O)c(Cl)c(c2)N(C)C(=O)CC(OC(=O)C(C)C)C2(C)OC2C(C)C2CC1(O)NC(=O)O2 (stereo not given) returned Vif inh 64*, Neddyl block 9, INS-1E GSIS act -23 and dFosB act-1 -15.
For CCOc1cc2c(cc1OCC)-n1cccc1C(c1ccc(C(C)C)cc1)NC2 (stereo not given) the results were Vif inh -19, Neddyl block 12, INS-1E GSIS act -4, Bfl-1 A1 inh 0 and dFosB act-1 24*.
Screening O=C(Cc1ccccc1)N1CC2(C1)[C@@H](c1ccccc1)[C@H](CO)N2Cc1cccc(F)c1 returned INS-1E GSIS act -16.
`O=C(Cc1cccnc1)N1CCCCN2[C@H](C1)[C@@H](c1ccc(C#CC3(O)CCCC3)cc1)[C@@H]2CO` gave INS-1E GSIS act 9.

From PubChem BioAssay
